Compound activity deposited in PubChem by National Center for Advancing Translational Sciences (NCATS).
This is a sample that favours compounds with a hit; in the whole collection about 0.71% have one here.
PI4K2A inh: PI4K2A (human) kinase inhibition | Q9BTU6 | purified PI4K2A, ADP-Glo luminescence, 1 h; stronger effect = lower value | activity change, negative = inhibition, % at 76.9 µM | actives 0.13% (n = 420,000); in the data active = activity change below about -50%; inconclusive = mostly about -30% to -49%;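 note: -100% = wells without enzyme as full effect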
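ADP-Glo luminescence measured ADP generated by PI4K2A enzyme (4 ug/mL before mixing) with 1.2 mM PI substrate (pre-mix) and 300 microM ATP (pre-mix). Tris pH7.5 buffer with MgCl2, Triton X-100; 1 h reaction at ambient temperature.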
GALK inh: blocks human galactokinase activity; Potency, µM (top dose mostly 57.5 µM), for the others: at the highest dose activity change, negative = inhibition, hits mostly inhibitors; Purified GALK, Kinase-Glo residual ATP luminescence; AID 1868; actives 0.007% (n = 270,000); note: potency is the fitted concentration of half-maximal effect
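Quantitative HTS: GALK 5 nM, ATP 35 uM, galactose 100 uM, 1 h room temperature, then luciferase-based ATP detection.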
Coupling enz: inhibits coupling enzyme system, counter-screen for aldolase hits; coupling enzyme system counterscreen, AmpLite Red fluorescence; activity change, negative = inhibition, % at 58.2 µM, hits read low; AID 2472; actives 0.67% (n = 290,000); in the data active = activity change below about -30%
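Compounds tested against the coupling enzymes alone at 57.5 uM final; readout was AmpLite Red fluorescence (525/598 nm) after 20 min at RT.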
USP2a block: blocks human ubiquitin-specific protease USP2a; USP2 core, Ub-CHOP2 coupled fluorogenic reporter, 485/531; O75604; Potency, µM (top dose mostly 38.3 µM), inactives show at the highest dose activity change, negative = inhibition, hits mostly inhibitors; actives 0.01% (n = 330,000); AID 463254;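 note: potency is the fitted concentration of half-maximal effect; plate controls were DMSO wells for no effect and full inhibition by NEM control for full effect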
Target sequence (O75604 whole entry, looked up): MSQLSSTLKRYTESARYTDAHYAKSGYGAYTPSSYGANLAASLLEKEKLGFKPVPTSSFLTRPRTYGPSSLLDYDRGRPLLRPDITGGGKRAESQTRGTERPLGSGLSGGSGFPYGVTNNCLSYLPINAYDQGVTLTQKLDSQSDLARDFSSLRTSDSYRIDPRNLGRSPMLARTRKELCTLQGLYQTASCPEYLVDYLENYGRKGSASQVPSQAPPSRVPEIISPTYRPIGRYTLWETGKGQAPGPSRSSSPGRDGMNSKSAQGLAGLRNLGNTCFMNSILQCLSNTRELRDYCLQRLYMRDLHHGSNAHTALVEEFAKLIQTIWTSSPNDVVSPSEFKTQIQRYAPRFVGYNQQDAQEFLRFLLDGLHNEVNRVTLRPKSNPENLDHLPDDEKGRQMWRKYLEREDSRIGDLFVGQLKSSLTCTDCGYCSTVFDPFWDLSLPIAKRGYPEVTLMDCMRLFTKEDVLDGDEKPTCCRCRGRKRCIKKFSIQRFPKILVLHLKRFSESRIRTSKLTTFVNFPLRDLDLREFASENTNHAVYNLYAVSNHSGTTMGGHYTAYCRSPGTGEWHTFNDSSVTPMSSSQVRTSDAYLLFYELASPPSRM
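Cell-free coupled assay: 10nM USP2 core preincubated 30min RT with compound in Tris-HCl pH 8.0/CaCl2/CHAPS buffer, then 25nM Ub-CHOP2 and 25nM reporter substrate; fluorescence (Ex 485/Em 531) read after 60min RT, normalized to NEM inhibition, concentration-response curves fitted.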
USP1-UAF1 inh: inhibitors of human USP1/UAF1 deubiquitinase; O94782; recombinant USP1/UAF1, Ub-Rhodamine cleavage fluorescence; Potency, µM (doses to about 57.1 µM), for the others: at the top dose activity change, negative = inhibition, actives largely listed as inhibitors; actives 0.23% (n = 390,000); AID 743255; note: potency is the fitted concentration of half-maximal effect; nearly all actives have a fitted effect of over 60% in size
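High-throughput fluorogenic screen: 1nM USP1/UAF1 complex, Ub-Rho substrate 150nM final, 50mM HEPES pH 7.8 with 0.5mM EDTA, 0.1 mg/ml BSA, 1mM TCEP and 0.01% Tween-20.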
Eya2 phos inh: blocks the phosphatase activity of human Eya2. O00167. recombinant Eya2, OMFP fluorescence dephosphorylation (OMFP is methylfluorescein phosphate). Potency, µM (highest dose often 76.9 µM), without a hit: top-dose activity, negative = inhibition, most hits filed as inhibitors. actives 0.006% (n = 330,000); note: potency is the fitted concentration of half-maximal effect
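Eya2 (0.2 uM) preincubated 10 min at ambient with compound, then OMFP substrate added at 50 uM; 10 min reaction in 50 mM HEPES pH 7.5, 50 mM NaCl, 5 uM MgCl2, 0.05% BSA, 1 mM DTT. Fluorescence read at Ex 485/Em 525 nm.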
Numbers without * were called inactive; ? = inconclusive; . = no result shown; ! = repeats disagree. Unless noted, calls come from the whole dose curve; as a rule, active = well fitted curve in the direction sought with a large enough effect; inconclusive = small, poorly fitted or top-dose-only effect, or another doubt; inactive = no such curve, though single readings can be large; an effect the other way counts as inactive or inconclusive. Unless noted, % is set by controls: 0 for no effect and ±100 for the full control effect.

SMILES	PI4K2A inh	GALK inh	Coupling enz	USP2a block	USP1-UAF1 inh	Eya2 phos inh
Cc1[nH][nH]c(=O)c1C(c1c(C)[nH][nH]c1=O)c1cn(Cc2ccccc2Cl)c2ccccc12	?	2%	-43*	2%	28µM*	-2%
CCOc1ccc(NC(=S)Nc2cccc3cnccc23)cc1	-1	-4%	-45*	1%	-15%	2%
CCOc1ccc(C=Nc2cccc3ncccc23)cc1	0	0%	-42*	7%	-20%	-2%
CCOc1cc(N2CCOCC2)c(OCC)cc1NC(=O)COC(=O)[C@@H]1CCCN1S(=O)(=O)c1ccccc1F	3	13%	-31*	0%	-21%	0%
C/C(=N\O)c1ccc(OCC(=O)N2CCCCC2)cc1	1	.	.	.	.	.
Cc1cc(NC(=O)Nc2nnc(N(C)Cc3ccccc3)s2)ccc1Br	-6	.	.	.	32µM*	.
CCOc1cc(CNc2ccc(O)cc2)ccc1OCc1ccc(Cl)cc1Cl	?	-6%	-52*	1%	8.9µM*	7%
COc1cc(C(C#N)N2CCCCC2)ccc1O (centres undefined)	10	1%	-20	-1%	-17%	18%
c1cncc(-c2cccnc2)c1	-65*	1%	1	0%	-21%	13%
C=C(C)CC1(c2ccccc2)Oc2ccccc2-c2nc3cc(Cl)c(Cl)cc3nc21 (centres undefined)	.	.	1	.	.	.
Cc1cccc(NC(=O)C2CCCN(c3nc4ccccc4s3)C2)c1C (centres undefined)	4	.	.	.	-23%	.
Nc1ccc(N2CCOCC2)c(Cl)c1	-3	0%	0	3%	-18%	-12%
CCOC(=O)NNc1ccc(N(CC)CC(C)O)nn1 (centres undefined)	0	.	.	.	.	.
O=S(=O)(c1ccc2nc(-c3ccco3)c(-c3ccco3)nc2c1)N1CCOCC1	-55*	3%	-45*	-15%	-17%	-2%
CCN(C(=O)CN1CCN(c2ccc(O)cc2)CC1)c1c(N)n(Cc2ccccc2)c(=O)[nH]c1=O	-10	-1%	-39*	-1%	-4%	2%
COc1ccc2[nH]c(-c3ccc(F)cc3F)cc(=O)c2c1	.	.	1	.	.	.
FC(F)(F)c1cccc(-c2nc3nc(Cl)c(Cl)nc3[nH]2)c1	-2	-3%	-36*	-11%	2%	-18%
CN(C)c1ccc2nc3c(=O)[nH]c(=O)nc-3n(CC(O)C(O)C(O)CO)c2c1 (centres undefined)	-17	11%	-11	?	28µM*	-8%
C=CCN1C=CC(=C/C=C(/C#N)C(=O)OCC)C=C1	-6	0%	-5	?	28µM*	7%
O=C(O)c1ccc2cccc(O)c2n1	1	.	-16	-5%	6%	5%
COc1cc2nc3c(c([Si](C)(C)C(C)(C)C)c2cc1OC)Cn1c-3cccc1=O	.	.	-42*	.	.	.
O=C(O)c1ccc2cccnc2n1	-5	-1%	-39*	3%	-23%	9%
CCC(=O)Oc1ccc(-c2nc(-c3cccnc3)no2)cc1	-55*	5%	-3	-1%	5%	16%
C[C@@H]1/C=C\CC(=O)OC[C@H]2O[C@@H](C=C[C@@H]2O)[C@H](C)/C=C\CC(=O)OC1	.	.	2	.	.	.
Cc1ccc2[nH]c(C)c(CC(=O)O)c2c1	-3	-4%	-40*	7%	-3%	3%
SMILES	PI4K2A inh	GALK inh	Coupling enz	USP2a block	USP1-UAF1 inh	Eya2 phos inh
Cn1cccc1/C=C1\CC(C(C)(C)C)C/C(=C\c2cccn2C)C1=O (centres undefined)	-6	0%	-11	10%	11µM*	1%
O=S(=O)(Nc1ccc2cn[nH]c2c1)c1ccc(Cl)cc1	6	0%	-2	3%	-10%	7%
CC(=O)N1CCCN(C(=O)C2CCN(c3ncnc4c3sc3cccc(F)c34)CC2)CC1	1	.	.	.	.	.
O=C1CCCc2c(O)cccc21	-4	.	.	.	.	.
CCCCC(C(=O)O)C(C)CC(=O)Nc1ccn(-c2ccccc2)n1 (centres undefined)	0	-2%	7	-5%	-20%	-12%
CCCCC[C@H](O)C=C[C@H]1[C@H](O)CC(=O)[C@H]1CC=CCCCC(=O)O	-5	.	.	.	.	.
COC(=O)c1ccc(OC)c(CN2CCCN(Cc3ccc(F)cc3)S2(=O)=O)c1	1	2%	-31*	-2%	-3%	-9%
COc1ccc(OC)c(Nc2cc3ccccc3c(=O)[nH]2)c1	?	.	.	.	5µM*	.
CC(C)(C)c1ccc(C(=O)NCC(c2cccs2)S(=O)(=O)c2cccs2)cc1 (centres undefined)	-2	.	.	.	-11%	.
CC(NC(=O)/C(C#N)=C1\N=C(NC(=O)c2ccco2)c2ccccc21)c1ccccc1 (centres undefined)	4	-1%	3	-2%	14%	56µM*
Cn1c(NNC(=O)c2ccc(C(C)(C)C)cc2)cc(=O)n(C)c1=O	0	0%	-34*	-2%	-22%	-9%
COc1ccc(/C=N/Nc2nncn2N)cc1Br	-54*	4%	-15	?	?	-9%
COc1ccc(-n2nc3cc(C)c(NC(=O)c4ccc(-c5ccc(Br)cc5)o4)cc3n2)cc1	-8	.	.	.	-32%	.
CCC(=O)N(C1=C(NC(C)C)C(=O)c2ccccc2C1=O)C(C)C	-15	-1%	-34*	7%	?	7%
N=c1c2c(-c3ccccc3)c(-c3ccccc3)n(CCc3ccccc3)c2ncn1C1CCC(O)CC1 (centres undefined)	3	.	.	.	.	.
COC1=C(N)C(=O)c2nc(-c3nc(C(=O)O)c(C)c(-c4ccc(OC)c(OC)c4O)c3N)ccc2C1=O	?	8.9µM*	-64*	0%	11µM*	-1%
Cc1c(-n2cc(C(=O)c3cc(F)ccc3O)cc(C#N)c2=O)c(=O)n(-c2ccccc2)n1C	-20	0%	3	11%	-21%	-6%
COc1cc(-c2nnn(CC(=O)NC3CCS(=O)(=O)C3)n2)ccc1OCc1ccccc1 (centres undefined)	-60*	0%	1	-2%	-19%	-12%
COC(=O)NC(c1ccc(Cl)cc1)C(C(C)=O)C(=O)OC (centres undefined)	.	.	2	.	.	.
CCCCn1nnnc1SCC(=O)Nc1sc2c(c1C#N)CCCC2	-4	0%	3	-1%	-12%	17%
